Experimental findings from PubChem BioAssay (NCI) are described below.

This is part of a sample that, as a whole, favours compounds with a hit. Of some 83,000 tested, about 20% had one in any assay.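 96-well plates, one dose, 48 hours. Percent growth reported; active if below 10.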 Unmarked numbers belong to inactive results. Calls of active or inactive are those of the source.

The subject of the assay is HL-60(TB) leukemia. The experiment in a line: NCI-60 one-dose screen, 48 h (100 = growth as untreated, 0 = no growth, -100 = all killed). The settings on record: 10 µM unless noted.
Turning to `COc1ccc2sc(NC(=O)CCCCCCNC(=O)C(O)(O)C(F)(F)F)nc2c1`, the growth was 11.8%.

For the molecule `Cn1c(SC(C(=O)Nc2ccc(F)cc2)c2ccccc2)nc2ccccc2c1=O` (stereo not given), the growth was 103%. As for `Cc1noc(C)c1CSc1nc2ccccc2n1-c1ccccc1`, the figure is 111%; as for `O=C(Cn1cc(CN2C(=O)c3ccc([N+](=O)[O-])cc3C2=O)nn1)Nc1ccc(F)cc1Cl`, 99.2%. In the case of `CC(c1ccccc1)N1C(=O)/C(=C/c2csc(C#N)n2)SC1=S` (stereo not given), the growth was 4.32% (active). Turning to `Cc1nn(-c2ccccc2)c2ncnc(N/N=C/c3cccc(O)c3)c12`, the growth is 35.3%.

Take `Nc1nc(=O)n([C@H]2C[C@H](O)[C@@H](CO)O2)cc1C=O`: the growth is 94.1%.

As for `Cc1cc2nc3c4cc(Cl)ccc4n(CC(=S)NCCN(C)C)c3nc2cc1C`, the growth is -63.4% (active). As for `Cc1csc(/N=C(N)/N=C(\N)c2cccc(C#N)c2)n1`, the figure is 70.8%. As for `CC1=C(SCC(=O)OCCCCCC(C)C)C(=O)c2ccccc2C1=O`, the figure is 86.8%; as for `CCOC(=O)c1c(Nc2ccccc2)nn2c(N)c(C#N)c(-c3ccc(OC)cc3)nc12`, 112%.

Turning to `O=C(CCCCCCNC(=O)C(O)(O)C(F)(F)F)Nc1ccc(-c2ccccc2)cc1`, the growth is 13.1%. As for `CN1CCN(c2ccc(C(=O)/C=C/c3ccc(Cl)c(C(F)(F)F)c3)cc2)CC1`, the figure is -22.6% (active). As to `COc1ccc(S(=O)(=O)NCCCNc2nccc(-c3[nH]c(-c4ccccc4)nc3-c3ccc(Cl)c(O)c3)n2)cc1`, the growth is 43.2%.

Take `COc1ccccc1/C=C1\Oc2ccc(O)c(O)c2C1=O`: the growth was 76.1%.
